SMILES strings stand for the structures. Inconclusive results are not listed. The source made the active and inactive calls. Calls follow the shape of the dose curve; as a rule, active = well fitted inhibition curve with a large enough effect; inconclusive = small, poorly fitted or top-dose-only effect; inactive = flat fitted curve, though single readings scatter.

Experiment in all cases: qHTS profiling for inhibitors of Plasmodium falciparum proliferation (AID 504749); also: nearly all actives have a fitted effect of over 60% in size
Settings in all cases: P. falciparum in erythrocytes, SYBR Green DNA, 72 h; series mostly up to 28.7 µM
(In general: Quantitative high-throughput screening tests each substance at several concentrations.)

One assay relates to CP237. The gist of the method:
(§1)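 Parasite proliferation within erythrocytes, 72 h exposure. Endpoint: SYBR Green I fluorescence after overnight lysis at room temperature. Controls: 0.29 uM artemisinin, DMSO.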

The test system of the next assay is CP238. The gist of the method: as §1
For another assay, the system named is CP247. In a few lines: as §1
Another assay relates to CP250. In a few lines: as §1
The subject of a further assay is CP252. The gist of the method:
as §1

Another assay deals with CP256. The gist of the method:
as §1

In a further assay the test system is CP260. In a few lines:
as §1

For another assay, the system named is CP262. The gist of the method:
as §1

Another assay has as its system CP265. The gist of the method:
as §1

For another assay, the system named is CP266. The gist of the method:
as §1
Potency is read from the fitted curve at half-maximal effect.

As to `CCCCCN(CCCCC)C(=O)C(CCC(=O)O)NC(=O)c1ccc(Cl)c(Cl)c1` (stereo unspecified), the Potency result in the assay on CP237, in the assay with CP238, with CP247, with CP250, in the assay on CP252 and with CP256 was “inactive” in each case. Further, the Potency entry with CP260, in the assay on CP262, with CP265 and in the assay with CP266 was “inactive” throughout.

Regarding `NC1=NCC2c3ccccc3Cc3ccccc3N12` (stereo unspecified), the Potency result in the assay on CP237, with CP238, with CP247, in the assay on CP250, in the assay with CP252 and with CP256 was “inactive” in each case. Besides, the Potency result in the assay on CP260, with CP262, in the assay on CP265 and with CP266 was “inactive” throughout.

On to `c1cnc(N2CCN(Cc3ccc4c(c3)OCO4)CC2)nc1`, for which the Potency result with CP237, in the assay with CP238, with CP247, in the assay with CP250, with CP252 and in the assay with CP256 was “inactive” each time. Besides, the Potency entry in the assay on CP260, with CP262, with CP265 and in the assay with CP266 was “inactive” in each case.

As to `O=C(O)CCCCCCCC(=O)O`, the Potency entry in the assay with CP237, in the assay with CP238, with CP247, with CP250, in the assay on CP252 and with CP256 was “inactive” throughout. Further, the Potency entry in the assay on CP260, in the assay on CP262, in the assay with CP265 and with CP266 was “inactive” throughout.

Consider `CC(=O)Nc1nnc(S(N)(=O)=O)s1`, for which the Potency entry with CP237, with CP238, in the assay on CP247, with CP250, in the assay on CP252 and in the assay on CP256 was “inactive” in each case. In addition, the Potency result in the assay with CP260, with CP262, in the assay with CP265 and with CP266 was “inactive” in each case.

`Cc1nnc(SCC2=C(C(=O)O)N3C(=O)[C@@H](NC(=O)Cn4cnnn4)[C@H]3SC2)s1`: the Potency result with CP237, in the assay with CP238, in the assay with CP247, in the assay on CP250, in the assay with CP252 and in the assay on CP256 was “inactive” in each case. Besides, the Potency entry in the assay with CP260, in the assay on CP262, in the assay on CP265 and in the assay on CP266 was “inactive” in each case.

On to `Cc1ccc(=O)n(-c2ccccc2)c1`, for which the Potency entry in the assay on CP237, with CP238, in the assay on CP247, in the assay on CP250, with CP252 and with CP256 was “inactive” each time. Besides, the Potency entry in the assay on CP260, with CP262 and in the assay with CP265 was “inactive” in each case.

Take `CCN(CC)CCNC(=O)c1cc(S(C)(=O)=O)ccc1OC`: the Potency entry in the assay with CP237, in the assay with CP238, in the assay with CP247, with CP250, in the assay with CP252 and in the assay on CP256 was “inactive” in each case. Besides, the Potency result in the assay on CP260, with CP262 and in the assay with CP265 was “inactive” in each case.

On to `COC(=O)C1=C(C)NC(C)=C(C(=O)OC(C)(C)CN(C)CCC(c2ccccc2)c2ccccc2)C1c1cccc([N+](=O)[O-])c1` (stereo unspecified), for which the Potency in the assay with CP237 was 2.51 µM (active); with CP238 it was 3.98 µM (active); in the assay with CP247, 3.16 µM (active); in the assay with CP250, 3.55 µM (active); in the assay with CP252, 3.55 µM (active); with CP256, 2.82 µM (active). For the same compound, the Potency in the assay with CP260 was 2.24 µM (active); in the assay on CP262, 4.26 µM (active); with CP265 it was 3.55 µM (active); in the assay with CP266 it was 6.75 µM (active).

`C[N+](C)(C)CCOC(=O)CCC(=O)OCC[N+](C)(C)C`: the Potency result in the assay on CP237, with CP238, with CP247, in the assay with CP250, with CP252 and in the assay on CP256 was “inactive” in each case. In addition, the Potency entry in the assay with CP260, in the assay on CP262, with CP265 and in the assay on CP266 was “inactive” each time.

`COCC(=O)O[C@]1(CCN(C)CCCc2nc3ccccc3[nH]2)CCc2cc(F)ccc2[C@@H]1C(C)C`: the Potency was 0.199 µM (active) with CP237; 4.47 µM (active) in the assay on CP238; 3.55 µM (active) in the assay on CP247; 4.47 µM (active) in the assay on CP250; 4.47 µM (active) in the assay with CP252; 4.47 µM (active) in the assay on CP256. In addition, the Potency is 1.58 µM (active) with CP260, 6.75 µM (active) with CP262, 4.47 µM (active) in the assay on CP265 and 6.75 µM (active) in the assay on CP266.

As to `NC(Cc1ccc(Cl)cc1)C(=O)O` (stereo unspecified), the Potency entry in the assay with CP237, with CP238, in the assay with CP247, in the assay with CP250, in the assay with CP252 and with CP256 was “inactive” throughout. For the same compound, the Potency result in the assay with CP260, in the assay on CP262, with CP265 and with CP266 was “inactive” throughout.

Regarding `Cc1cc(C)c(/C=C2\C(=O)Nc3ccccc32)[nH]1`, the Potency result in the assay with CP237, with CP238, with CP247, in the assay with CP250, in the assay with CP252 and in the assay with CP256 was “inactive” in each case. Further, the Potency result in the assay on CP260, in the assay on CP262, with CP265 and with CP266 was “inactive” each time.

As for `Nc1c2c(nc3ccccc13)CCCC2O` (stereo unspecified), the Potency entry in the assay on CP237, in the assay on CP238, in the assay on CP247, in the assay on CP250, in the assay with CP252 and in the assay with CP256 was “inactive” throughout. In addition, the Potency entry in the assay with CP260, in the assay with CP262, in the assay with CP265 and with CP266 was “inactive” each time.

Consider `O=c1[nH]c(=O)n([C@H]2C[C@H](O)[C@@H](CO)O2)cc1Br`, for which the Potency entry with CP237, with CP238, with CP247, in the assay on CP250, in the assay on CP252 and with CP256 was “inactive” throughout. Moreover, the Potency entry in the assay on CP260, in the assay with CP262, with CP265 and with CP266 was “inactive” throughout.

As for `NC/C=C/C(=O)O`, the Potency entry in the assay on CP237, with CP238, in the assay on CP247, with CP250, in the assay on CP252 and in the assay on CP256 was “inactive” each time. The Potency entry with CP260, in the assay with CP262, in the assay with CP265 and in the assay on CP266 was “inactive” throughout.

For `CNC1(C)C2CCC(C2)C1(C)C` (stereo unspecified), the Potency in the assay with CP237 was 7.94 µM (active). For the same compound, the Potency result with CP238, in the assay on CP247, in the assay on CP250, in the assay on CP252, in the assay on CP256 and in the assay on CP260 was “inactive” throughout. Moreover, the Potency entry in the assay on CP262, in the assay on CP265 and with CP266 was “inactive” in each case.

`CCCOc1ccccc1-c1nc2n[nH]nc2c(=O)[nH]1`: the Potency result in the assay on CP237, in the assay with CP238, in the assay with CP247, with CP250, in the assay with CP252 and with CP256 was “inactive” in each case. In addition, the Potency result in the assay on CP260, in the assay on CP262, with CP265 and in the assay on CP266 was “inactive” in each case.

Turning to `CCOC(=O)c1cnc2c(cnn2CC)c1NN=C(C)C`, the Potency entry with CP237, in the assay with CP238, with CP247, with CP250, with CP252 and in the assay with CP256 was “inactive” each time. In addition, the Potency result with CP262, with CP265 and in the assay on CP266 was “inactive” each time.

As for `C#CCN(C)CCCOc1ccc(Cl)cc1Cl`, the Potency entry in the assay on CP237, with CP238, with CP247, in the assay with CP252, in the assay on CP256 and in the assay with CP260 was “inactive” in each case. Moreover, the Potency entry in the assay with CP262, in the assay with CP265 and in the assay on CP266 was “inactive” throughout.

Regarding `CN(C)C(=O)Oc1cccc([N+](C)(C)C)c1`, the Potency entry in the assay on CP237, in the assay on CP238, in the assay with CP247, in the assay with CP250, in the assay with CP252 and in the assay on CP256 was “inactive” in each case. The Potency result in the assay with CP260, in the assay with CP262, with CP265 and in the assay on CP266 was “inactive” in each case.

The record behind these values is PubChem BioAssay (NCATS).
